Measured values reported in PubChem BioAssay (NCI).
The panel holds about 83,000 compounds, 20% with a hit somewhere; the sample as a whole holds those more often.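 In brief: 96-well plates, 48 h treatment, single concentration, percent growth endpoint.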

Legend:
Test in all cases: NCI-60 one-dose screen, 48 h (100 = growth as untreated, 0 = no growth, -100 = all killed)
Conditions in all cases: 10 µM unless noted; active = growth percent below 10; inactive = the rest
NCI-H23 lung = test system: NCI-H23 lung
NCI-H226 lung = test system: NCI-H226 lung
NCI-H322M lung = test system: NCI-H322M lung
HOP-62 NSCLC = test system: HOP-62 NSCLC
NCI-H460 lung = test system: NCI-H460 lung
HOP-92 NSCLC = test system: HOP-92 NSCLC
NCI-H522 lung = test system: NCI-H522 lung
A549/ATCC NSCLC = test system: A549/ATCC NSCLC
786-0 renal = test system: 786-0 renal

Measured: growth

CCOC(=O)Cc1csc2nc(-c3ccccc3)nn12
inactive: NCI-H23 lung 97.9% | NCI-H226 lung 101% | NCI-H322M lung 125% | HOP-62 NSCLC 103% | NCI-H460 lung 108% | HOP-92 NSCLC 79.1% | NCI-H522 lung 103% | A549/ATCC NSCLC 105% | 786-0 renal 92%

CN1CCN(C(=O)[C@]23CCC(C)(C)C[C@@H]2C2=CC[C@@H]4[C@@]5(C)Cc6c([nH]c7ccccc67)C(C)(C)[C@@H]5CC[C@@]4(C)[C@]2(C)CC3)CC1
inactive: NCI-H23 lung 93.3% | NCI-H226 lung 86.9% | NCI-H322M lung 88.6% | HOP-62 NSCLC 80% | NCI-H460 lung 75.8% | HOP-92 NSCLC 70.7% | NCI-H522 lung 78.2% | A549/ATCC NSCLC 69.4% | 786-0 renal 74.4%

N#Cc1c(NC(=O)c2ccc(Br)cc2)sc2c1CCCC2
inactive: NCI-H23 lung 65% | NCI-H226 lung 44.2% | NCI-H322M lung 52.1% | HOP-62 NSCLC 46.4% | NCI-H460 lung 14.3% | HOP-92 NSCLC 81.5% | NCI-H522 lung 22.6% | A549/ATCC NSCLC 53.6% | 786-0 renal 46.1%
